Compounds with a hit are over-represented: about 3.5% of the library has one in this group of screens.
PPC-1+TRAIL kill = compounds killing PPC-1 cancer cells with TRAIL present (potentiator screen, no TRAIL-free arm); PPC-1 cells + TRAIL, ATPLite viability luminescence; cell killing (% activity), % at 4 µM or 5 µM; actives 0.41% (n = 220,000);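 active means cell killing above 50% in the first pass at 4 µM, then a duplicate retest at 5 µM averaging 50% or more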;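 further: plate controls were cells with TRAIL plus DMSO for no effect and medium-only wells lacking cells for full effect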
C8 TRAIL sens = sensitizes caspase-8 expressing cells to TRAIL; NB7+C8 cells + TRAIL, ATPlite viability luminescence; inhibition (viability loss, TRAIL sensitization), % at 10 µM; actives 1% (n = 360,000); AID 624354;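 active means compounds causing at least 50% loss of cell viability in the single-dose screen, relative to plate controls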
Platelet DG rel = modulates dense granule release in human platelets | actives 0.22% (n = 300,000) | human platelet-rich plasma, SFLLRN dense granule ATP release, luminescence | inhibition, %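 (compounds screened at 7.5 µM in platelet-rich plasma)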;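 active means mean replicate score, as percent of positive control, at or above 50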
TROY NFkB inh = TROY signaling inhibition | Q293 LMP1-TROYcd NF-kB luciferase reporter, 4 h | inhibition, % at 10 µM | actives 0.98% (n = 360,000) | AID 1347056;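 active means compounds whose plate-normalised and pattern-corrected inhibition of the luciferase reporter signal at the single screening dose is 50% or more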
HSP90 inh = inhibitors of HSP90 luciferase refolding in rabbit reticulocyte lysate. inhibition, % at 5.6 µM. luciferase refolding luminescence, 3 h. AID 1789. actives 0.91% (n = 290,000);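 active means inhibition above the screen-wide mean plus 3 SD, computed separately per campaign, cut at about 16% in these data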;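 further: 0% = DMSO wells and 100% = 60 µM geldanamycin wells; inhibitors lower the luminescence because luciferase stays unfolded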
TWEAK Fn14 block = blocks TWEAK-Fn14 interaction in a reporter cell assay | AID 1159606 | inhibition, % at 10 µM | actives 2% (n = 360,000) | TWEAK-stimulated Fn14 reporter cells, luciferase luminescence, 8 h; in the data active means inhibition above about 50%
An asterisk follows results filed as active; . = no result given.

SMILES	PPC-1+TRAIL kill	C8 TRAIL sens	Platelet DG rel	TROY NFkB inh	HSP90 inh	TWEAK Fn14 block
CC(C)c1nnc(NC(=O)c2nc(S(=O)(=O)Cc3ccc(F)cc3)ncc2Cl)s1	.	94*	-19	29	9	99*
CN(C)CCNc1ncnc2c1ncn2[C@H]1CN(Cc2ccco2)C[C@@H](CO)O1	.	-1	.	3	.	-2
Nc1[nH]c(N=NC(=O)c2ccccc2O)c2ccccc12	46	72*	-9	-82	-1	-8
O=C(CCCN1C(=O)c2cccnc2Oc2ccc(Cl)cc21)N1CCCCC1	.	14	2	-15	-2	8
CCOC(=O)CN1C(=O)N[C@@H](c2cccc(C(F)(F)F)c2)[C@@H](C(=O)OC)[C@H]1C	.	-5	-13	6	.	-6
N#Cc1nc(Cl)c(Cl)c(NN)c1Cl	-1	1	8	62*	-4	-16
O=C(O)CCCCCN1C(=O)/C(=C/c2cn(-c3ccccc3)nc2-c2cccs2)SC1=S	.	4	.	35	.	27
CC(C)(C)c1ccc(S(=O)(=O)/N=C2\C=C(NS(=O)(=O)c3ccccc3)C(=O)c3ccccc32)cc1	.	14	5	11	-1	14
Cc1cccc(NC(=O)c2cnc3sccn3c2=O)c1	44	35	25	-13	9	24
CC(=O)c1cccc(NC(=O)c2cccc3c(-c4cccnc4)coc23)c1	.	33	.	34	.	58*
CC(=O)Nc1ccc(OCC(O)Cn2c3ccccc3c3ccccc32)c(C)c1 (centres undefined)	11	2	3	42	-4	58*
C=CCNc1ncnc2c1ncn2C1OC(CO)C(O)C1O (centres undefined)	11	57*	31	16	-2	-31
CN1/C(=C\C=C2/C(=O)Oc3ccccc3C2=O)C(C)(C)c2ccccc21	28	.	6	.	-4	.
CCCSc1nnc2n(Cc3ccccc3)c(=O)c3c4c(sc3n12)CCC4	8	.	.	.	.	.
CC(C)c1nnc(NC(=O)CCC(=O)NC2CC2)s1	.	11	55*	-5	-3	-6
CN1CCN(C(=O)c2cc([N+](=O)[O-])cc([N+](=O)[O-])c2)CC1	.	-3	1	-4	-2	80*
COC(=O)c1ccc2nc(C3CCCCC3)c(Cc3ccccc3)n2c1	.	10	.	-16	.	-1
N/C(=N\OC(=O)c1ccccc1)C(C(=O)NOC(=O)c1ccccc1)C1CCCCC1 (centres undefined)	.	91*	.	-48	.	-5
C/C(CC(=O)Nc1ccc(N(C)C)cc1)=N\NC(=O)c1ccccc1O	.	7	-8	56*	-5	24
c1ccc(-c2ncc(CSc3nncn3-c3ccccc3)s2)cc1	-12	13	-4	-4	-7	3
CCN1CCSc2ccc(C(=O)NCc3cccc(Br)c3)cc21	.	0	-1	-21	-3	-8
CC(C)c1ccc(OCc2cccc(C(=O)N/N=C/c3cccnc3)c2)cc1	64*	53*	-8	-7	11	-13
CSc1nnc(C)c(=O)n1COC(=O)/C=C/c1ccc2c(c1)OCO2	16	0	1	-5	-2	15
CC(C)(C)C1CCC(OC(=O)c2ccncc2)CC1 (centres undefined)	4	-8	-3	-33	-2	-29
CCOC(=O)C1CCN(C(=O)c2sc3nc(-c4ccccc4)cn3c2C)CC1	-4	0	7	1	0	4
SMILES	PPC-1+TRAIL kill	C8 TRAIL sens	Platelet DG rel	TROY NFkB inh	HSP90 inh	TWEAK Fn14 block
COc1cccc(NC(=O)CSc2nnc(-c3cc(C)n(-c4ccccc4)c3C)o2)c1	11	13	0	36	7	89*
COc1ccc2nnc(-c3ccc(C(F)(F)F)cc3)n2n1	9	4	0	-12	-3	61*
COc1cc2c(cc1OC)CN(C(=O)c1ccc(N3CCCC3)c([N+](=O)[O-])c1)CC2	.	12	14	26	.	-39
CCc1ccc(CN(C)C(=O)CCc2nc3ccccc3n(-c3ccc(OC)cc3)c2=O)cc1	8	7	14	54*	-4	52*
CCOc1ncccc1C(=O)OCC(=O)Nc1c(C)cc(C)cc1C	-10	4	-1	1	-6	-1
Fc1ccccc1-c1csc(=Nc2cccnc2)n1CCCn1ccnc1	-3	-11	10	25	0	55*
COc1cccc2c1OCC(C(=O)O)C2 (centres undefined)	13	-14	7	4	3	1
COc1ccc(C2C(O)C(c3c[nH]c4ccccc34)=NN2C(=O)CCl)cc1 (centres undefined)	.	96*	-6	-26	7	94*
Cc1ccc2nc(NC(=S)NC(=O)c3cccs3)sc2c1	27	79*	3	54*	7	43
CC1(C)CC(=O)C=C(C#CC2(O)CCCCC2)C1	.	21	.	8	.	64*
CN(c1ccc(OCC(=O)Nc2nc(-c3ccccc3)cs2)cc1)S(=O)(=O)c1ccc(F)cc1	1	21	-5	18	5	55*
COc1ccc(/C=C2\Sc3ccc(C(=O)N4CCN(Cc5ccccc5)CC4)cc3N(C)C2=O)cc1OC	.	36	2	56*	-2	84*
COc1cc(Cc2ccc(N)c(OC)c2)ccc1N	19	1	4	0	0	4
O=c1[nH]c(/C=C/c2ccccc2Cl)nc2ccccc12	.	64*	3	-45	10	27
N#CCCN(C(=O)COC(=O)CCc1nc2ccccc2c(=O)[nH]1)c1ccccc1F	.	-10	.	3	.	1
O=C(COC(=O)c1ccccc1Oc1ccccc1)NC1CC1	-5	-9	-1	-6	0	1
Cc1sc(NC(=O)Cc2ccc3c(c2)OCO3)nc1-c1ccc2c(c1)CCN2C(=O)c1ccccc1F	10	24	-3	-8	-3	51*
CCOC(=O)C1=C(COC(=O)c2cc(S(=O)(=O)N(C)C)ccc2C)NC(=O)NC1C (centres undefined)	.	-14	.	13	.	2
CCN(c1ccccc1)S(=O)(=O)c1ccc(C(=O)N2CC(C)CC(C)C2)cc1 (centres undefined)	.	18	15	1	.	-7
Cc1ccc2c(Cl)cc(Cl)c(OCC(=O)Nc3cc(S(=O)(=O)N(C)C)ccc3C)c2n1	12	8	-8	38	9	80*
COCc1nn2c(N)c(-c3ccccc3)cnc2c1-c1ccccc1	.	51*	16	-12	-2	-9
CC(C)n1cnc2cc(NCc3nc4ccccc4n3C)ccc21	35	32	23	67*	16*	60*
COc1ccc(C)cc1Nc1nc(N)c2ccccc2n1	.	-5	7	-42	5	-16
CCOc1ccc(-n2c(C)c(C(=O)O)c3cc(OC)ccc32)cc1	.	-20	6	-15	1	40

Bioassay records deposited in PubChem by several laboratories.
